Article PMC5540273 (PLoS ONE, 2017)

Tests used:
Conditions in all cases: concentration: 1 μM, replicates: in singlicate; n = 1
PIK3C2G = test system: PIK3C2G
PIK3CA = test system: PIK3CA
PIK3CB = test system: PIK3CB
PIK3CD = test system: PIK3CD
PIK3CG = test system: PIK3CG
PIK4CB = test system: T1, PIK4CB
T1 construct: gene PI4KB

PIKFYVE = test system: PIKFYVE
PIM1 = test system: PIM1
PIM2 = test system: PIM2
PIM3 = test system: PIM3
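Note: KINOMEscan kinase panel screen.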

Row | Structure (SMILES) | %Inh (PIK3C2G) [%] | %Inh (PIK3CA) [%] | %Inh (PIK3CB) [%] | %Inh (PIK3CD) [%] | %Inh (PIK3CG) [%] | %Inh (PIK4CB) [%] | %Inh (PIKFYVE) [%] | %Inh (PIM1) [%] | %Inh (PIM2) [%] | %Inh (PIM3) [%]
1 | Nc1ncnc2c1nc(-c1ccccc1)n2-c1ccccc1 [SKF-97293] | 6 | 16 | 27 | 17 | 13 | 29 | 20 | 39 | 0 | 24
2 | Cn1cc(-c2ccc3c(c2)CCN3C(=O)Cc2cccc(Cl)c2)c2c(N)ncnc21 [GSK2606590] | 0 | 0 | 15 | 0 | 39 | 0 | 0 | 31 | 0 | 8
3 | Oc1cc(Nc2ccnc3cc(I)ccc23)ccc1F [GW552771] | 0 | 0 | 0 | 19 | 0 | 20 | 13 | 8 | 0 | 0
4 | CC(C)c1nc(-c2cccc(NS(=O)(=O)c3c(F)cccc3F)c2F)c(-c2ccnc(Nc3ccc(N4CCOCC4)nc3)n2)s1 [GSK2008607] | 0 | 6 | 0 | 0 | 0 | 0 | 31 | 11 | 0 | 0
5 | Nc1ncc(-c2ccc3nccc(-c4ccncc4)c3c2)cc1S(=O)(=O)N1CCOCC1 [GSK1627798] | 99.1 | 100 | 77 | 94.1 | 99.5 | 96.1 | 0 | 0 | 0 | 0
6 | c1ccc(-c2n[nH]cc2Nc2ccnc3ccccc23)nc1 [GW694077] | 15 | 0 | 0 | 0 | 14 | 95.7 | 0 | 81 | 7 | 79
7 | COc1cccc(-c2ccc3c(NC(=O)C4CC4)n[nH]c3n2)c1 [SB-710903] | 0 | 0 | 0 | 9 | 0 | 0 | 27 | 12 | 0 | 0
8 | CCn1c(-c2nonc2N)nc2c(C#CC(C)(C)O)nc(OC[C@H](N)c3ccccc3)cc21 [GSK943949] | 11 | 0 | 0 | 0 | 0 | 0 | 60 | 0 | 23 | 0
9 | CN1CCN(Cc2cccc(-c3ccc4c(Nc5ccc(Oc6ccccc6)cc5)ccnc4c3)c2)CC1 [GW578342] | 0 | 0 | 0 | 30 | 1 | 0 | 16 | 0 | 0 | 0
10 | O=C(Nc1ccccc1F)NC1CCN(c2ccnc(Nc3ccc(F)cc3)n2)CC1 [GSK1379800] | 0 | 1 | 0 | 0 | 3 | 0 | 0 | 0 | 0 | 0
11 | COc1cccc(C(=O)Nc2cccc(Oc3ccc4nc(NC(=O)C5CC5)cn4n3)c2)c1 | 1 | 0 | 0 | 0 | 0 | 0 | 0 | 9 | 11 | 17
12 | Nc1ncc(-c2cccnc2)c2scc(-c3ccc4c(c3)CCN4C(=O)Cc3ccccc3)c12 [GSK683281] | 0 | 0 | 0 | 0 | 0 | 0 | 0 | 0 | 0 | 0
13 | CN(C)Cc1ccc(-c2ccc3c(Nc4ccc(Oc5ccccn5)cc4)ccnc3c2)o1 [GW567148] | 0 | 0 | 0 | 0 | 0 | 0 | 0 | 0 | 0 | 0
14 | CN(c1ccc(NC(=O)Nc2cc(C(F)(F)F)ccc2F)cc1)c1ccnc(Nc2ccc(S(N)(=O)=O)cc2)n1 [GW809893] | 39 | 3 | 0 | 30 | 31 | 0 | 0 | 0 | 0 | 0
15 | O=C(Nc1n[nH]c2nc(-c3ccc(O)cc3)ccc12)C1CC1 [SB-710363] | 0 | 0 | 0 | 0 | 2 | 20 | 0 | 45 | 89 | 81
16 | O=C(NC1CCN(c2ccnc(Nc3ccc(F)cc3)n2)C1)c1cc2ccccc2s1 (stereo not drawn) [GSK1379716] | 0 | 0 | 0 | 0 | 0 | 0 | 4 | 20 | 0 | 11
17 | Nc1n[nH]c2cnc(-c3ccccc3)cc12 [SB-642124] | 0 | 0 | 0 | 0 | 0 | 14 | 0 | 38 | 0 | 13

Row | Structure (SMILES) | %Inh (PIK3C2G) [%] | %Inh (PIK3CA) [%] | %Inh (PIK3CB) [%] | %Inh (PIK3CD) [%] | %Inh (PIK3CG) [%] | %Inh (PIK4CB) [%] | %Inh (PIKFYVE) [%] | %Inh (PIM1) [%] | %Inh (PIM2) [%] | %Inh (PIM3) [%]
18 | O=C(Nc1cccc(-c2nn3ncccc3c2-c2ccnc(Nc3ccccc3)n2)c1)c1c(F)cccc1F [GSK198271] | 0 | 0 | 0 | 0 | 0 | 6 | 0 | 16 | 0 | 5
19 | Cl.c1ccc(-c2ccc3c(Nc4ccc5[nH]ccc5c4)ccnc3c2)nc1 [GW440138] | 0 | 0 | 37 | 2 | 0 | 0 | 16 | 0 | 0 | 0
20 | COc1cc(Nc2nccc(N3CCC(NC(=O)Nc4cccc(C(C)=O)c4)C3)n2)cc(OC)c1OC (stereo not drawn) [GSK1379753] | 0 | 5 | 0 | 46 | 20 | 78 | 0 | 0 | 0 | 0
21 | COc1cc(Nc2nccc(-c3c(-c4cccc(NC(=O)c5c(F)cccc5F)c4)nn4ncccc34)n2)cc(OC)c1OC [GSK327238] | 0 | 2 | 3 | 0 | 6 | 0 | 0 | 0 | 0 | 0
22 | COc1ccc(Nc2nccc(N3CCC(NC(=O)Nc4cccc(OC)c4)C3)n2)cc1 (stereo not drawn) [GSK1379742] | 0 | 0 | 0 | 0 | 0 | 1 | 0 | 0 | 0 | 3
23 | Cl.Cl.NCC(C(=O)Nc1cc(Br)c(-c2ccnc3[nH]ccc23)s1)c1ccccc1 (stereo not drawn) [GSK1269851] | 0 | 0 | 0 | 0 | 0 | 9 | 0 | 19 | 0 | 0
24 | c1ccc(Oc2ccc(Nc3ccnc4cc(-c5ccc(CNCCN6CCOCC6)o5)ccc34)cc2)nc1 [GW567145] | 0 | 0 | 0 | 0 | 0 | 0 | 50 | 0 | 0 | 0
25 | COC(=O)Nc1nc2cc(Oc3ccc(NC(=O)Nc4cc(C(F)(F)F)ccc4F)cn3)ccc2[nH]1.Cl.Cl [GW681170] | 0 | 0 | 5 | 0 | 0 | 0 | 0 | 9 | 0 | 0
26 | Fc1ccc(-c2ncn(C3CCNCC3)c2-c2ccnc(Oc3ccc(-c4ccccc4)cc3)n2)cc1 [SB-245391] | 39 | 40 | 40 | 73 | 39 | 31 | 15 | 23 | 4 | 16
27 | CSc1cccc2c(-c3ccncn3)c(-c3ccc(F)cc3)nn12 [GW514786] | 0 | 0 | 0 | 0 | 0 | 0 | 19 | 0 | 0 | 15
28 | COc1cccc(NC(=O)NC2CCN(c3ccnc(Nc4cc(OC)c(OC)c(OC)c4)n3)C2)c1 (stereo not drawn) [GSK1379763] | 0 | 0 | 0 | 51 | 8 | 78 | 0 | 0 | 0 | 0
29 | Cc1ccc(C)c(NC(=O)NC2CCN(c3ccnc(Nc4ccc(F)cc4)n3)C2)c1 (stereo not drawn) [GSK1379720] | 0 | 0 | 0 | 8 | 0 | 0 | 0 | 15 | 0 | 0
30 | Cn1cc(-c2[nH]c3cc(NC(=O)[C@H](N)C4CCCCC4)cc4c3c2C=NNC4=O)cn1 | 0 | 0 | 9 | 6 | 0 | 0 | 1 | 39 | 0 | 46
31 | COc1ccc(Nc2nccc(NCCNC(=O)c3cc4ccccc4s3)n2)cc1 [GSK1379896] | 0 | 0 | 32 | 0 | 0 | 0 | 0 | 8 | 0 | 2
32 | COc1ccc(CNC(=O)NC2CCN(c3ccnc(Nc4ccc(F)cc4)n3)CC2)cc1 [GSK1379788] | 0 | 0 | 0 | 0 | 0 | 0 | 6 | 0 | 0 | 0
33 | CC(=O)N1CCN(c2ccc(Nc3nccc(-c4sc(C(C)C)nc4-c4cccc(NS(=O)(=O)c5cccc(Cl)c5)c4)n3)cn2)CC1 [GSK1660437] | 0 | 0 | 13 | 0 | 0 | 0 | 0 | 0 | 0 | 89
